Measurements from the supplement of paper PMC3334620.
Over roughly 33,000 sequences, “E-score (-0.5 to 0.5)” has its median near -0.016; the highest 2% begin near 0.31. The entries come from a sample that favours the highest values as a whole.

molecular target: Cst6 (UniProt P40535); test: PBM E-score (8-mer binding enrichment) (E-score (-0.5 to 0.5)); higher = stronger / more preferred TF binding; conditions: protein concentration: 200 nM; construct: GST-DNA-binding domain
Protocol: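 Universal 'all 10-mer' protein binding microarrays (Agilent AMADID 015681) probed with GST-tagged S. cerevisiae TFs (full-length or DBD) made by in vitro transcription/translation (PURExpress), about 100-200 nM. Bound TF was detected with fluorescent anti-GST. Each ungapped 8-mer (which stands for itself and its reverse complement) is scored by the PBM enrichment score (E-score), a modified Wilcoxon-Mann-Whitney statistic from -0.5 to +0.5, computed with the Universal PBM Analysis Suite. Scale: above 0.35 generally sequence-specific binding.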

Chain of UniProt P40535 (P40535 whole entry, the tested form may be a part): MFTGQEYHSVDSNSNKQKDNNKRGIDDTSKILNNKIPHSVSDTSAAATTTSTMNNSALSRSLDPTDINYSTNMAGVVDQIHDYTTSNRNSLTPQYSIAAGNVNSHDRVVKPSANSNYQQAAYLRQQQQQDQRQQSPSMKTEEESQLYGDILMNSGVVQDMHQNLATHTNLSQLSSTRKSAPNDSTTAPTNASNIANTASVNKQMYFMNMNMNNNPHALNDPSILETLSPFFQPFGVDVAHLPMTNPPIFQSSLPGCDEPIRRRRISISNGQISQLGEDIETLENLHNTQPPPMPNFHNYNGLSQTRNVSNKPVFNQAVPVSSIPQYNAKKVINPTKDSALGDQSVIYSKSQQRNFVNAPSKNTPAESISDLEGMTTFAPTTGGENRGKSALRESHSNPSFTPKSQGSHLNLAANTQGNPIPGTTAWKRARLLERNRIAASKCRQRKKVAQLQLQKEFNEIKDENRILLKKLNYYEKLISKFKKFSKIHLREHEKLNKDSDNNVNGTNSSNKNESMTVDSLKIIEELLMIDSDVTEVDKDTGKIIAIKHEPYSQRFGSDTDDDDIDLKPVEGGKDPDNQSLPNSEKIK

Row | Sequence | PBM E-score
1 | AATTACAG | 0.15
2 | ACTATCCG | 0.0433
3 | ACCTTCAA | -0.00754
4 | GCGTCAAC | 0.335
5 | ACTGACGG | 0.105
6 | GCACGGCC | 0.23
7 | TCATCACA | 0.252
8 | AACATAAT | 0.246
9 | AAGTAAGT | 0.116
10 | AGTAAGGA | -0.0515
11 | CACGTAAC | 0.262
12 | CTCATTAA | 0.0741
13 | CGTGCGGA | 0.0478
14 | GCGGCACC | 0.311
15 | AATATTGT | 0.306
16 | ATCCATTG | 0.0328
17 | CACTTACA | 0.173
18 | AGACGCAA | 0.0971
19 | AATGTAAT | 0.347
20 | ACAGCCCC | -0.228
21 | ATGACCTC | 0.349
22 | CTGCTAAG | -0.279
23 | GGACGTAC | -0.065
24 | AAACGTAG | -0.0946
25 | CTTAATAA | 0.155

Row | Sequence | PBM E-score
26 | ATAATTAA | 0.322
27 | CTGCCGTA | 0.0163
28 | ACGGCGAC | 0.217
29 | AGGCGGCA | 0.119
30 | AATGATGC | 0.347
31 | TTACGCAA | 0.438
32 | CTCGTCAC | 0.349
33 | CGGAGATC | -0.205
34 | CCTCATCG | 0.00595
35 | CCGGCGCC | 0.14
36 | TGATCGCA | 0.0445
37 | TATTTTAA | 0.259
38 | AAGTGAAG | -0.0822
39 | CACGGCAA | 0.302
40 | ACGGCACG | 0.348
41 | GGTGCGTA | -0.062
42 | AATAATAG | 0.209
43 | AGCGTCCT | -0.276
44 | ATCATTAG | 0.19
45 | GGGGTAAA | 0.0414
46 | AGCGCCGG | -0.102
47 | CGACCTCA | 0.0422
48 | TCTAACCA | 0.057
49 | CATTGACA | 0.0835
50 | ACGTATAT | 0.237

Row | Sequence | PBM E-score
51 | GGGGAGAA | -0.161
52 | ATCAAATA | 0.0992
53 | CATGATAA | 0.155
54 | CTAACTAG | 0.0585
55 | GCTAATTA | 0.166
56 | AGAACAAT | 0.25
57 | ACATGGGT | 0.00268
58 | AATTTATC | 0.312
59 | AGTGACCC | -0.164
60 | GTCATTGA | 0.391
61 | AGGCGTCA | 0.256
62 | ACTACGTA | 0.343
63 | GATACGGC | 0.139
64 | AGCGGCGC | 0.107
65 | ACGTGACG | 0.451
66 | CATTTTAC | 0.273
67 | CCAGGCTC | -0.28
68 | ACGAACAC | 0.138
69 | GCCCAGGC | -0.318
70 | CCATTACA | 0.225
71 | ATCATTGC | 0.188
72 | ACTCATTC | 0.103
73 | AGACGTCG | -0.103
74 | AGATTACC | 0.144
75 | CCTCGAAA | 0.0797

Row | Sequence | PBM E-score
76 | ATCAAATG | 0.0892
77 | ATTACATG | 0.245
78 | GACGTCAA | 0.479
79 | GCGGCAGC | -0.104
80 | AGCTATGA | 0.101
81 | AAGTGACG | 0.45
82 | ACTATATG | 0.0805
83 | ATCTCGTG | -0.0972
84 | CCTCATCA | 0.161
85 | CACGCTAC | -0.134
86 | GACGCGGC | 0.318
87 | AAACAAAT | 0.192
88 | CAAACGCG | 0.0743
89 | CATCCGCG | 0.151
90 | ACCTCTCA | -0.0889
91 | TCTCGTCA | 0.329
92 | CAATTGTC | 0.0392
93 | GTCGTCGA | -0.00727
94 | AATTACCG | 0.196
95 | GAGCAAAA | 0.0129
96 | ACGTGCAG | 0.0472
97 | ATACATAA | 0.258
98 | CTCGGTTA | 0.0295
99 | ATCATACG | 0.308
100 | CACCGTCC | -0.173

Row | Sequence | PBM E-score
101 | ATATGCAC | 0.0769
102 | AAAAATTA | 0.333
103 | AGTCATAC | 0.144
104 | CCGTCATA | 0.363
105 | GACGGGTA | -0.0938
106 | CTACGTAG | 0.137
107 | CTGCGTCA | 0.428
108 | CCAGGGCC | -0.39
109 | GATGATAA | 0.257
110 | AACAGAAA | 0.213
111 | ACGCCACG | 0.0785
112 | TTCATAAA | 0.212
113 | TGCCTTAA | -0.0513
114 | CCGTGACC | -0.145
115 | ACGCCAAT | 0.223
116 | CCTCAACG | -0.102
117 | ACATCACG | 0.303
118 | CTCCGTAA | -0.0462
119 | AATATGTG | 0.25
120 | GTATAATA | 0.288
121 | AGAAATTG | 0.27
122 | TAACTGTA | 0.032
123 | GCCAACGC | -0.0319
124 | GCGCCGAA | 0.132
125 | ACCGTCAT | 0.418

Row | Sequence | PBM E-score
126 | CAATGCCA | -0.0721
127 | CGACCGGA | -0.305
128 | CCAAAAAA | 0.279
129 | GCCAACCA | -0.0975
130 | CTTACGTC | 0.421
131 | CTATGACA | 0.264
132 | CCAAGCCG | -0.182
133 | CATTACGC | 0.219
134 | CTTACTGA | -0.0696
135 | CATCACTA | 0.353
136 | AATGACAA | 0.267
137 | GCCGTATA | 0.367
138 | ATCATCGA | 0.183
139 | GCGGTGAC | 0.345
140 | CGGATAAG | -0.118
141 | CCGTAAAC | 0.0456
142 | CCGTCAGG | -0.107
143 | CGTCGGAC | -0.178
144 | CAGCCAAC | -0.13
145 | TAAATAAA | 0.289
146 | ATTATATC | 0.327
147 | CCACCTCA | -0.114
148 | TCAGGGAA | -0.141
149 | ATACATAC | 0.0814
150 | ACTAATTA | 0.351

Row | Sequence | PBM E-score
151 | AAACAGGA | 0.0722
152 | CCAGACCG | -0.0843
153 | CTACCGTA | 0.0736
154 | CTCTCAAG | -0.14
155 | TAGTCACA | 0.0725
156 | ATAATTAT | 0.342
157 | TATTTCAA | 0.318
158 | GGCTACAC | -0.0907
159 | AATTTATA | 0.263
160 | GAGATTAA | 0.0823
161 | AAGTTAAT | 0.213
162 | CCTCTCCC | -0.367
163 | ATGACCTA | 0.346
164 | ACGCGGCT | 0.248
165 | GCAGGAGA | -0.202
166 | AGGTATTC | 0.0784
167 | CATTTGTC | 0.0906
168 | AAATACAA | 0.321
169 | GCCGTCAA | 0.0714
170 | ACCTTTGA | -0.156
171 | AATCATAC | 0.239
172 | CCTTCTCG | -0.264
173 | TACGTAAA | 0.42
174 | ATAAGTAA | 0.164
175 | AAGTCATA | 0.283
